# Screens as filed in PubChem.
# Only some compounds are listed: those with a hit (about 6.5% of all), similar ones and a draw of the others.
# FMDV antiviral = High Throughput Screening for Foot and Mouth Disease Virus Antivirals; FMDV antiviral cell-based qHTS; hit rate 1.2% among 410,000; Potency, µM (doses to about 57.9 µM), without a hit: at the highest dose activity change, negative = inhibition, hits mostly inhibitors; calls by dose curve; tested in HEK293T cells; further: read-out not given here; potency means the concentration at half of the fitted maximal effect; nearly all actives have a fitted effect of over 45% in size
# HCMV antiviral = qHTS Assay for inhibitors of the human cytomegalovirus (HCMV); HFF cells, HCMV-luciferase reporter, 72 h; hits give low values; activity change, negative = inhibition, % at 57.5 µM; hit rate 4.5% among 410,000; AID 1259415, 2018; in the data active means activity change below about -60%; inconclusive means no clear call, values can overlap the other calls; inactive means above about -39%
#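 Steps: HFFs plated, 16 h 37C; compounds added; HCMV-luciferase added to MOI 1 PFU/cell; 72 h 37C; OneGlo reagent, 5 min room temperature; luminescence read, normalized to controls.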
# VACV Venus inh = qHTS for Stage-Specific Inhibitors of Vaccinia Orthopoxvirus: Venus Reporter Primary qHTS; Vaccinia virus Venus reporter expression, fluorescence; hit rate 0.46% among 330,000; Potency, µM (doses to about 36.5 µM), for the others: at the top dose activity change, negative = inhibition, actives largely listed as inhibitors; calls by dose curve; tested in A549 cells; further: potency means the concentration at half of the fitted maximal effect; nearly all actives have a fitted effect of over 30% in size
# VACV mCherry inh = qHTS for Stage-Specific Inhibitors of Vaccinia Orthopoxvirus: mCherry Reporter Primary qHTS | Vaccinia virus mCherry reporter infection, fluorescence | Potency, µM (top dose mostly 36.5 µM), for inactives: top-dose activity change, negative = inhibition, usual class: inhibitors | hit rate 0.63% among 310,000 | AID 720579, 2013; calls by dose curve; tested in A549 cells; further: potency means the concentration at half of the fitted maximal effect; nearly all actives have a fitted effect of over 35% in size
# LASV entry inh = qHTS for Inhibitors of binding or entry into cells for Lassa Virus. Lassa virus pseudotype entry inhibition, cell reporter. Potency, µM (highest dose often 37.9 µM), inactives show top-dose activity change, negative = inhibition, hits mostly inhibitors. hit rate 1.2% among 300,000. AID 540256, 2011; calls by dose curve; tested in HEK293 cells; further: potency means the concentration at half of the fitted maximal effect; nearly all actives have a fitted effect of over 50% in size
# Marburg entry inh = qHTS for inhibitors of binding or entry into cells for Marburg Virus | Marburg virus pseudotyped entry inhibition, cell reporter | Potency, µM (titrated, usually from 37.8 µM), for the others: at the highest dose activity change, negative = inhibition, most hits filed as inhibitors | hit rate 1.8% among 300,000; calls by dose curve; tested in HEK293 cells; further: potency means the concentration at half of the fitted maximal effect
# Starred values were filed as active, the others as inactive; i = inactive; ? = inconclusive; . = no result shown; ! = a repeat was not active; [ ] = another dose, or the depositor's remark. On the % scale 0 is the no-effect control and ±100 the full control effect.
SMILES,FMDV antiviral,HCMV antiviral,VACV Venus inh,VACV mCherry inh,LASV entry inh,Marburg entry inh
C=CCC12OC3(OC)CC1[C@H](C)[C@@H](c1ccccc1)C2[C@]3(O)CC=C (some centres undefined),.,.,.,.,.,6.4%[14.2 µM]
O=C1CC(c2ccco2)CC2=C1C1c3ccccc3C(=O)N1c1ccccc1N2 (centres undefined),19.8%,-24.2,?,.,-9.3%,?
C=CCC(CC=C)(CNC(=O)C(=O)Nc1ccc(C)cc1)c1ccccc1,12.7%,67.7,-21.7%,-5.9%,?,13.4%[46.1 µM]
COc1ccc(Cl)cc1N=Nc1ncc[nH]1,-17.5%,.,-3.1%,i,.,.
COc1ccc(S(=O)(=O)N(CC(=O)Nc2ccc(OC)cc2OC)c2ccc(Cl)cc2)cc1,3.16µM*,-24.9,-18.4%,-23.9%,?,?
Cc1nc2ccc(S(=O)(=O)NCC(=O)NCc3ccc(Cl)cc3)cc2s1,-7.6%,-69.4*!,0.0%[7.34 µM],-14.5%,3.0%[46.1 µM],5.6%[46.1 µM]
CCc1ccccc1NC(=O)CCc1c(C)nn(-c2ccc(N3CCOCC3)nn2)c1C,-18.8%,-61.7*!,-4.4%,-8.5%,6.0%[46.1 µM],.
CCCNC(=O)c1nnc2n1CCN(C(=O)CCc1ccccc1)C2,.,-9.9,.,.,.,.
CC1=CC(C)(C)n2c(O)c(C3=NC(=S)NC3=O)c3cc(OC(=O)c4cccc5ccccc45)cc1c32,?,-71.6*,0.1%,-12.9%,-13.0%,-8.9%
O=C(C=Cc1ccc2c(c1)OCO2)c1ccccc1,29.0%,18.6,2.6%,-6.4%,?,?
COc1ccc(NC(=S)NNC(=S)Nc2cccc(C(F)(F)F)c2)cc1,14.1%,-76.1*,-18.7%[7.34 µM],?,?,?
CN(CC(=O)NC1CCCc2ccccc21)S(=O)(=O)c1ccc2c(c1)c(=O)n(C)c(=O)n2C (centres undefined),-7.0%,-9.3,-16.9%,i,.,.
CN(C)c1ccc(/C=N/Nc2nncc3ccccc23)cc1,7.94µM*,40.3,-9.2%,i,?,?
COc1ccc(-n2cc(CN[C@H]3CCCCNC3=O)c(-c3cccc(F)c3)n2)cc1,-10.0%,-27.1,.,.,.,.
C/C(N)=C(/C#N)C(=O)CSc1nnc(SCc2ccc(Cl)cc2)s1,?,-64.0*,?,?,?,?
O=c1[nH]ccc2c([N+](=O)[O-])cccc12,10.9%,7.3,-5.8%,-7.6%,.,.
Cc1c(Cl)cccc1NC(=S)NNc1ncc(C(F)(F)F)cc1Cl,-18.5%,-102.5*,.,.,?,20.6µM*
CNC(=O)N1c2ccccc2CCc2ccccc21,-15.2%,-11.2,.,.,.,.
COc1ccc(-n2c(-c3ccccc3Br)nc3ccccc3c2=O)cc1,-5.4%,-62.8*,-7.9%,i,-20.4%[46.1 µM],-3.4%[46.1 µM]
COCOc1ccc(Br)cc1C(=O)[C@H]1O[C@H]1c1cccc(OC)c1,.,.,.,.,.,-17.3%[14.2 µM]
O=C(Nc1cccc2ccccc12)OC1C=CS(=O)(=O)C1 (centres undefined),-16.6%,-70.1*,?,11.2µM*,-18.0%,-20.9%
NC1(C#Cc2ccc3oc(=O)c(-n4cc(-c5ccsc5)nn4)cc3c2)CCCCC1,-21.1%,-72.5*,?,-14.1%,.,.
COc1c2ccccc2nc2ccccc12,-28.8%,-34.9,3.9%,8.1%,2.3%[46.1 µM],-9.5%[46.1 µM]
O=C(Nc1cc(F)ccc1F)N1CC(=O)N2[C@@H](CO)[C@H](c3ccc(Br)cc3)[C@@H]2C1,.,3.7,.,.,.,.
Cc1ccc2nc(-c3ccccn3)c(N)n2c1,14.1µM*,40.3,0.9%,i,.,.
COCc1ccc(CN2CCOc3ccc(C4=CCCCC4)cc3C2)o1,-7.6%,.,1.1%,-6.9%,.,.
